The supplement of paper PMC7695840
Where a name gives a salt, the structure may show the parent alone.

tested on: Staphylococcus aureus MW2 delta-mecA (mecA-); assay: normalized GFP fluorescence (growth of mecA- strain) (fraction of control range); higher = more growth of mecA- strain; details: compound concentration: 150 uM; cefoxitin: subinhibitory; fluorescent label: GFP
Outline: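 Compound at 150 μM (1.5% DMSO) in 1536-well plates received 5 µL/well of pre-induced S. aureus MW2 cells mixed 1:1, gene-carrying with DsRed and gene-deleted with GFP, in LB with a daily-set subinhibitory antibiotic dose, single replicate. After 20 h unshaken at 37 °C, 90% humidity, DsRed (540/590) and GFP (485/520) were measured and scaled per plate between single-strain control medians. Plates with high untreated ratios and rows with DsRed/GFP >10 were excluded.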

Row | Structure (SMILES) | normalized GFP fluorescence
1 | CCN(CC)CCCC(C)Nc1ccnc2cc(Cl)ccc12 (stereo not given) | 0.506
2 | COC(=O)[C@H](c1ccccc1Cl)N1CCc2sccc2C1 | 0.0333
3 | CNCC[C@@H](Oc1ccccc1C)c1ccccc1 | 0.319
4 | COc1cccc2c1C(=O)c1c(O)c3c(c(O)c1C2=O)C[C@@](O)(C(=O)CO)C[C@@H]3O[C@H]1C[C@H](N)[C@@H](O)[C@H](C)O1 | -0.00778
5 | NC(=O)c1cc[n+](CC2=C(C(=O)O)N3C(=O)[C@@H](NC(=O)[C@@H](c4ccccc4)S(=O)(=O)[O-])[C@H]3SC2)cc1 | 0.172
6 | CC1=C(CC(=O)O)c2cc(F)ccc2/C1=C\c1ccc([S+](C)[O-])cc1 (stereo not given) | 0.33
7 | COCC1=C(C(=O)OC(C)OC(=O)OC(C)C)N2C(=O)[C@@H](NC(=O)/C(=N\OC)c3csc(N)n3)[C@H]2SC1 (stereo not given in full) | 0.00501
8 | CO/N=C(\C(=O)N[C@@H]1C(=O)N2C(C(=O)OC(C)OC(C)=O)=C(COC(N)=O)CS[C@H]12)c1ccco1 (stereo not given in full) | 0.0118
9 | CC1=C(C(=O)O)N2C(=O)[C@@H](NC(=O)[C@H](N)c3ccc(O)cc3)[C@H]2SC1 | 0.0167
10 | Fc1ccc(C(c2ccc(F)cc2)N2CCN(C/C=C/c3ccccc3)CC2)cc1 | 0.0954
11 | Oc1c(Cl)cc(Cl)c(Cl)c1Cc1c(O)c(Cl)cc(Cl)c1Cl | 0.11
12 | CC(C)(C)NC[C@H](O)COc1cccc2c1CCCC2=O | 0.401
13 | COc1cccc2c1C(=O)c1c(O)c3c(c(O)c1C2=O)C[C@@](O)(C(=O)CO)C[C@@H]3O[C@H]1C[C@H](N)[C@H](O)[C@H](C)O1 [Doxorubicin (Adriamycin)] | -0.0343
14 | CCC1=C(C)CN(C(=O)NCCc2ccc(S(=O)(=O)NC(=O)N[C@H]3CC[C@H](C)CC3)cc2)C1=O | 0.0961
15 | C=CCCCCCCCCC(=O)O | 0.13
16 | CN(Cc1ccc(C(C)(C)C)cc1)Cc1cccc2ccccc12 [Butenafine HCl] | 0.11
17 | Cc1cc(/C=C/c2ccc3cc(N(C)C)ccc3[n+]2C)c(C)n1-c1ccccc1 | -0.0128
18 | C[C@@H]1O[C@@H]1P(=O)(O)O | 0.142
19 | CO[C@H]1C[C@@H]2CC[C@@H](C)[C@@](O)(O2)C(=O)C(=O)N2CCCC[C@H]2C(=O)O[C@H]([C@H](C)C[C@@H]2CC[C@@H](O)[C@H](OC)C2)CC(=O)[C@H](C)/C=C(\C)[C@@H](O)[C@@H](OC)C(=O)[C@H](C)C[C@H](C)/C=C/C=C/C=C/1C [Rapamycin (Sirolimus)] | 0.00415
20 | CC1(C)[C@H](C(=O)O)N2C(=O)C[C@H]2S1(=O)=O | 0.00608

Row | Structure (SMILES) | normalized GFP fluorescence
21 | CC1(C)[C@@H](OC(=O)CCC(=O)O)CC[C@]2(C)[C@H]3C(=O)C=C4[C@@H]5C[C@@](C)(C(=O)O)CC[C@]5(C)CC[C@@]4(C)[C@]3(C)CC[C@@H]12 | 0.146
22 | CC(=O)OCC(=O)[C@@]1(O)CC[C@H]2[C@@H]3CCC4=CC(=O)CC[C@]4(C)[C@H]3C(=O)C[C@@]21C | 0.843
23 | COc1cccc2c1C(=O)c1c(O)c3c(c(O)c1C2=O)C[C@@](O)(C(C)=O)C[C@@H]3O[C@H]1C[C@H](N)[C@H](O)[C@H](C)O1 | -0.00425
24 | Nc1ccn([C@@H]2O[C@H](CO)[C@@H](O)[C@@H]2O)c(=O)n1 | 0.00362
25 | C[C@@H]1O[C@@H](OC[C@H]2O[C@@H](Oc3c(-c4ccc(O)c(O)c4)oc4cc(O)cc(O)c4c3=O)[C@H](O)[C@@H](O)[C@@H]2O)[C@H](O)[C@H](O)[C@H]1O [Rutin (Rutoside)] | 0.394
26 | CC1=C(C(=O)O)N2C(=O)[C@@H](NC(=O)[C@H](N)C3=CCC=CC3)[C@H]2SC1 | 0.00153
27 | CCC(C)(C)c1ccc(CC(C)CN2C[C@@H](C)O[C@@H](C)C2)cc1 (stereo not given in full) | 0.099
28 | COc1ccc2cc([C@H](C)C(=O)O)ccc2c1 [Naproxen (Aleve)] | 0.0134
29 | CCCCNC(=O)NS(=O)(=O)c1ccc(C)cc1 | 0.18
30 | Oc1ccc(OCc2ccccc2)cc1 | 0.0954
31 | CO[C@H]1C[C@@H]2CC[C@@H](C)[C@@](O)(O2)C(=O)C(=O)N2CCCC[C@H]2C(=O)O[C@H]([C@H](C)C[C@@H]2CC[C@@H](O)[C@H](OC)C2)CC(=O)[C@H](C)/C=C(\C)[C@@H](O)[C@@H](OC)C(=O)[C@H](C)C[C@H](C)/C=C/C=C/C=C/1C | 0.0214
32 | CCCCCOC(=O)Nc1nc(=O)n([C@@H]2O[C@H](C)[C@@H](O)[C@H]2O)cc1F [Capecitabine (Xeloda)] | 0.0511
33 | CO[C@@]1(NC(=O)Cc2cccs2)C(=O)N2C(C(=O)O)=C(COC(N)=O)CS[C@@H]21 | 0.00393
34 | OCCN1C[C@H](O)[C@@H](O)[C@H](O)[C@H]1CO | 0.514
35 | CN(C)[C@@H]1C(O)=C(C(N)=O)C(=O)[C@@]2(O)C(O)=C3C(=O)c4c(O)cccc4[C@@](C)(O)[C@H]3[C@H](O)[C@@H]12 [Oxytetracycline dihydrate] | 0.0661
36 | CCOC(=O)C1=C(C)NC(C)=C(C(=O)OCC)C1c1ccccc1/C=C/C(=O)OC(C)(C)C [Lacidipine (Lacipil, Motens)] | 0.112
37 | c1ccc(CC2=NCCN2)cc1 | 0.234
38 | CN1CCN(c2c(F)cc3c(=O)c(C(=O)O)cn(CCF)c3c2F)CC1 [Fleroxacin (Quinodis)] | 0.0169
39 | CCOC(=O)[C@H](CCc1ccccc1)N[C@@H](C)C(=O)N1Cc2cc(OC)c(OC)cc2C[C@H]1C(=O)O [Moexipril HCl] | 0.373
40 | C[C@@H](O)[C@H]1C(=O)N2C(C(=O)O)=C(SCCNC=N)C[C@H]12 | -0.0325
